In PubChem BioAssay (EPA / NIEHS):
Activity calls are given as the source filed them. The calls were made as follows: active = hit-call score of the fitted dose curve at least 0.9, where 1 is the maximum; inactive = score below 0.9.

Key:
Settings in all cases: mRNA level, 48 h; actives raise or lower the signal
[1] = read-out: Paternally Expressed 10 (PEG10), PEG10 (gene 23089); experiment: LTEA_HepaRG_PEG10: Life Technologies and Expression Analysis (LTEA) Assay for Paternally Expressed 10 (PEG10) using HepaRG (AID 2283520)
Method in brief: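 Differentiated HepaRG cells, plated 48 h then switched to serum-free induction medium, were exposed in duplicate for 48 h to eight half-log concentrations topping at 100 uM in 0.5% DMSO. PEG10 mRNA was quantified by TaqMan qRT-PCR, normalised to ACTB, GAPDH and POLR2A.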

[2] = read-out: Nuclear factor NF-kappa-B p105 subunit (Homo sapiens) (UniProt P19838); experiment: LTEA_HepaRG_NFKB1: Life Technologies and Expression Analysis (LTEA) Assay for Nuclear Factor Kappa B Subunit 1 (NFKB1) using HepaRG (AID 2283521);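 also: TaqMan qRT-PCR transcript normalised to ACTB GAPDH and POLR2A housekeeping genes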
Method in brief: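 Human HepaRG cells receive eight half-log concentrations, highest 100 uM, for 48 h. NFKB1 expression is then quantified by qRT-PCR and analysed for up- or down-regulation relative to 0.5% DMSO vehicle.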

[3] = read-out: Protein phosphatase 2A (PPP2R4), PTPA (gene 5524); experiment: LTEA_HepaRG_PPP2R4: Life Technologies and Expression Analysis (LTEA) Assay for Protein phosphatase 2A (PPP2R4) using HepaRG (AID 2283522)
Method in brief: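 Differentiated HepaRG cells in serum-free induction medium were exposed in duplicate for 48 h to eight concentrations, top 100 uM with half-log dilutions, in 0.5% DMSO. PPP2R4 mRNA was quantified by TaqMan qRT-PCR, normalized to ACTB, GAPDH and POLR2A.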

[4] = read-out: Phosphatase and tensin (PTEN), PTEN (gene 5728); experiment: LTEA_HepaRG_PTEN: Life Technologies and Expression Analysis (LTEA) Assay for Phosphatase and tensin (PTEN) using HepaRG (AID 2283523)
Method in brief: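 HepaRG cells, 48 h after plating, exposed in duplicate for 48 h in serum-free induction medium to 8 half-log concentrations up to 100 uM (0.5% DMSO). PTEN mRNA by qRT-PCR, normalized to ACTB, GAPDH, POLR2A; bidirectional fit versus DMSO.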

[5] = read-out: solute carrier (SLC22A1), SLC22A1 (gene 6580); experiment: LTEA_HepaRG_SLC22A1: Life Technologies and Expression Analysis (LTEA) Assay for solute carrier (SLC22A1) using HepaRG (AID 2283524)
Method in brief: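 Differentiated human HepaRG cells in serum-free induction medium, exposed 48 h in duplicate to 8-point half-log series from 100 µM top in 0.5% DMSO. SLC22A1 mRNA by TaqMan qRT-PCR normalized to ACTB, GAPDH, POLR2A; bidirectional fit versus DMSO.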

[6] = read-out: Pyruvate Dehydrogenase Kinase 4 (PDK4), PDK4 (gene 5166); experiment: LTEA_HepaRG_PDK4: Life Technologies and Expression Analysis (LTEA) Assay for Pyruvate Dehydrogenase Kinase 4 (PDK4) using HepaRG (AID 2283525)
Method in brief: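 HepaRG cells plated 48 h, then switched to serum-free induction medium and exposed in duplicate for 48 h to 8 half-log concentrations from 100 uM in 0.5% DMSO. PDK4 mRNA measured by qRT-PCR, normalized to ACTB, GAPDH and POLR2A; bidirectional fit versus DMSO.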

[7] = read-out: NAD(P)H dehydrogenase [quinone] 1 (NQO1), NQO1 (gene 1728); experiment: LTEA_HepaRG_NQO1: Life Technologies and Expression Analysis (LTEA) Assay for NAD(P)H dehydrogenase [quinone] 1 (NQO1) using HepaRG (AID 2283526)
Method in brief: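 Differentiated HepaRG cells, plated 48 h and then switched to serum-free induction medium, were exposed in duplicate for 48 h to 8-point half-log concentrations up to 100 uM in 0.5% DMSO. mRNA measured by qRT-PCR, normalized to ACTB, GAPDH, POLR2A; bidirectional fit versus DMSO.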

[8] = read-out: Nuclear factor erythroid 2-related factor 2 (Homo sapiens) (UniProt Q16236); experiment: LTEA_HepaRG_NFE2L2: Life Technologies and Expression Analysis (LTEA) Assay for Nuclear factor erythroid 2-related factor 2 (NFE2L2) Transcription Factor using HepaRG (AID 2283527);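 as to outcome: TaqMan qRT-PCR transcript level normalised to ACTB GAPDH and POLR2A housekeeping genes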
Method in brief: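 Differentiated human HepaRG cells, serum-free induction medium, exposed 48 h in duplicate to eight half-log concentrations up to 100 uM in 0.5% DMSO. NFE2L2 mRNA by Fluidigm TaqMan qRT-PCR, normalised to ACTB, GAPDH, POLR2A; bidirectional change versus DMSO.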

[9] = read-out: succinate dehydrogenase complex iron sulfur subunit B (SDHB), SDHB (gene 6390); experiment: LTEA_HepaRG_SDHB: Life Technologies and Expression Analysis (LTEA) Assay for succinate dehydrogenase complex iron sulfur subunit B (SDHB) using HepaRG (AID 2283528)
Method in brief: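 A human HepaRG culture in serum-free induction medium received test chemicals for 48 h over an eight-point range capped at 100 uM. SDHB expression change was quantified by qRT-PCR.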

[10] = read-out: Signal transducer and activator of transcription 3 (Homo sapiens) (UniProt P40763); experiment: LTEA_HepaRG_STAT3: Life Technologies and Expression Analysis (LTEA) Assay for Signal transducer and activator of transcription (STAT3) using HepaRG (AID 2283529)
Method in brief: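 Differentiated HepaRG cells, serum-free induction medium, dosed 48 h in duplicate, 8 half-log concentrations from 100 uM in 0.5% DMSO. STAT3 mRNA by qRT-PCR, normalised to ACTB, GAPDH, POLR2A; bidirectional fit versus DMSO.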

Sequence of Nuclear factor NF-kappa-B p105 subunit (Homo sapiens) (P19838 whole entry, looked up): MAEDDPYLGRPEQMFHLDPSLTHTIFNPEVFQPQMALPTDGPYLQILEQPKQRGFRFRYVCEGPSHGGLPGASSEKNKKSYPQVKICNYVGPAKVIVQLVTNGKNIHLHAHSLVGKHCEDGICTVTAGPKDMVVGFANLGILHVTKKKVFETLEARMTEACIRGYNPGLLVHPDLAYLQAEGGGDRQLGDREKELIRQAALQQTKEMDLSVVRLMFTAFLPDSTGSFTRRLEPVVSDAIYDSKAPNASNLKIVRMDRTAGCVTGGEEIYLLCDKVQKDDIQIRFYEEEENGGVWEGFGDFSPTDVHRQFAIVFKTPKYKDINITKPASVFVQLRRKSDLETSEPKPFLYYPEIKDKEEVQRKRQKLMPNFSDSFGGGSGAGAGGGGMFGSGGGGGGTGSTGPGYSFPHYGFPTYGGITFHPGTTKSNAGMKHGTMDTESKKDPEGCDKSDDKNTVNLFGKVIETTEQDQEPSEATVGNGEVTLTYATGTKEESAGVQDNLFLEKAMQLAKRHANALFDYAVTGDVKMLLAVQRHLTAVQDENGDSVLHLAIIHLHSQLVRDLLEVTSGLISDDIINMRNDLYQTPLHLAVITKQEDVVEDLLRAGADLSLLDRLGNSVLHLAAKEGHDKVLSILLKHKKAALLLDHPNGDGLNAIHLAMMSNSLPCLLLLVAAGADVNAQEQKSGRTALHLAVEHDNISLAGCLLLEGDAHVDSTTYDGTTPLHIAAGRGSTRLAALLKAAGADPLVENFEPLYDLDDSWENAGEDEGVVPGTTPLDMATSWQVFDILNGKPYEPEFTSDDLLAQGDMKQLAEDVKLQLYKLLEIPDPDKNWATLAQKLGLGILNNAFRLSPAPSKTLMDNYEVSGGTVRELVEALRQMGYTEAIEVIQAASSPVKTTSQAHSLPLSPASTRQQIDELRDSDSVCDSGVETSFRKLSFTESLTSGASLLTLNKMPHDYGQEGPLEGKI
Sequence of Nuclear factor erythroid 2-related factor 2 (Homo sapiens) (Q16236 whole entry, looked up): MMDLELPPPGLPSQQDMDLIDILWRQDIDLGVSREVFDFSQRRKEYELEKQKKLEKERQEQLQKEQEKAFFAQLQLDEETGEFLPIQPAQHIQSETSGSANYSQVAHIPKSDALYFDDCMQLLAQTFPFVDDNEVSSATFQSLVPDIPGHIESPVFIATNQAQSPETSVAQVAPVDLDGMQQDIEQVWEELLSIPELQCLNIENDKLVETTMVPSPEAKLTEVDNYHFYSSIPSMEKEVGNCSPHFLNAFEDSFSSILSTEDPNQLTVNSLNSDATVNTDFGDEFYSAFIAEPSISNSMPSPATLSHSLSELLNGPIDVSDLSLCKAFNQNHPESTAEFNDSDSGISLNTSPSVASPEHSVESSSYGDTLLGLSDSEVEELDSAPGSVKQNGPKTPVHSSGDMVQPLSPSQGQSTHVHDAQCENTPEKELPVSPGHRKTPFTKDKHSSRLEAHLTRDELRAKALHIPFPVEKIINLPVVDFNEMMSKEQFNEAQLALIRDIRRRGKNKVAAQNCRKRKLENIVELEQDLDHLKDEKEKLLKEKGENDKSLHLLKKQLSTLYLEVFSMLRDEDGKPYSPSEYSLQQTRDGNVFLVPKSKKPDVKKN
Sequence of Signal transducer and activator of transcription 3 (Homo sapiens) (P40763 whole entry, looked up): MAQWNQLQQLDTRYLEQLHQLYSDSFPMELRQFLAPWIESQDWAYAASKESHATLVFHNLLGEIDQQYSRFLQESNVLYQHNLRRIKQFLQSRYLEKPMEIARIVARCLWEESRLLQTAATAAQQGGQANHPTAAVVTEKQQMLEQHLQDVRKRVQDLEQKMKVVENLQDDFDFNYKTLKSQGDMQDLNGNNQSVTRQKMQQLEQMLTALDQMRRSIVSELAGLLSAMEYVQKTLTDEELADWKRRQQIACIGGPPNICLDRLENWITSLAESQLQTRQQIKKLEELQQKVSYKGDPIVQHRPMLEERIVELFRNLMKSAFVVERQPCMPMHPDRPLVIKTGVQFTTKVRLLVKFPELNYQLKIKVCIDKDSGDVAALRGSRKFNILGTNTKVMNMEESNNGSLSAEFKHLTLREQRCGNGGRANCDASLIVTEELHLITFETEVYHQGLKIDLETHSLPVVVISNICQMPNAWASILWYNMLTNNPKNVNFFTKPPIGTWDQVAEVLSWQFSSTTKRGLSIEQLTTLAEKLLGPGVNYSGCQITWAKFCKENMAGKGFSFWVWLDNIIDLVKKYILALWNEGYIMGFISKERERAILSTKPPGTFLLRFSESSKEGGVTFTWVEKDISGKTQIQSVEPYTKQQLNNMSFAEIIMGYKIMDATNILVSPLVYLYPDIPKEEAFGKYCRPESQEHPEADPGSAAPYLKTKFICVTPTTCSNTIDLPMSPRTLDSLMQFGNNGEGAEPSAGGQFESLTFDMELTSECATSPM

Row | Compound | AC50 [1] | outcome [2] | AC50 [3] | outcome [4] | AC50 [5] | AC50 [6] | outcome [7] | outcome [8] | AC50 [9] | outcome [10] | outcome [1] | outcome [3] | outcome [5] | outcome [6] | outcome [9] | AC50 [8] | AC50 [10] | AC50 [4] | AC50 [7]
1 | CC(C)N1C(=O)N(c2ccccc2)CSC1=NC(C)(C)C | 12.7 µM (active) | inactive | 77.4 µM (active) | inactive | 81.4 µM (active) | 87.8 µM (active) | inactive | inactive | 50 µM (active) | inactive | – | – | – | – | – | – | – | – | –
2 | C=C(C)CN(CC)c1c([N+](=O)[O-])cc(C(F)(F)F)cc1[N+](=O)[O-] | – | inactive | – | inactive | – | – | inactive | inactive | – | inactive | inactive | inactive | inactive | inactive | inactive | – | – | – | –
3 | O=c1n(Cl)c(=O)n(Cl)c(=O)n1Cl | – | inactive | – | inactive | – | – | inactive | inactive | – | inactive | inactive | inactive | inactive | inactive | inactive | – | – | – | –
4 | COCC(C)N(C(=O)CCl)c1c(C)csc1C (stereo not given) | – | inactive | – | inactive | 73.3 µM (active) | – | inactive | inactive | – | inactive | inactive | inactive | – | inactive | inactive | – | – | – | –
5 | CC(C)NC(=O)N1CC(=O)N(c2cc(Cl)cc(Cl)c2)C1=O | – | inactive | – | inactive | 21.3 µM (active) | 12.7 µM (active) | inactive | – | – | – | inactive | inactive | – | – | inactive | 13.1 µM (active) | 5.78 µM (active) | – | –
6 | CCCCOCN(C(=O)CCl)c1c(CC)cccc1CC | – | inactive | – | inactive | – | 50 µM (active) | inactive | inactive | – | inactive | inactive | inactive | inactive | – | inactive | – | – | – | –
7 | CCNP(=S)(OC)O/C(C)=C/C(=O)OC(C)C (stereo not given) | – | inactive | – | inactive | – | – | inactive | – | – | inactive | inactive | inactive | inactive | inactive | inactive | 9.92 µM (active) | – | – | –
8 | CCOP(=O)(OCC)Oc1nc(Cl)c(Cl)cc1Cl | 59.6 µM (active) | inactive | 76.6 µM (active) | inactive | 92.2 µM (active) | – | inactive | – | – | inactive | – | – | – | inactive | inactive | 49.8 µM (active) | – | – | –
9 | Nc1cnn(-c2ccccc2)c(=O)c1Cl | – | inactive | – | inactive | – | – | inactive | inactive | – | inactive | inactive | inactive | inactive | inactive | inactive | – | – | – | –
10 | O=C(O)c1c(Cl)ccc2cc(Cl)cnc12 | – | inactive | – | inactive | – | – | inactive | inactive | – | inactive | inactive | inactive | inactive | inactive | inactive | – | – | – | –
11 | COC(=O)c1c(C(F)F)nc(C(F)(F)F)c(C2=NCCS2)c1CC(C)C | – | inactive | – | inactive | – | – | inactive | inactive | – | inactive | inactive | inactive | inactive | inactive | inactive | – | – | – | –
12 | CCN(CC)c1nc(C)cc(OP(=S)(OC)OC)n1 | – | inactive | – | inactive | – | – | inactive | inactive | – | inactive | inactive | inactive | inactive | inactive | inactive | – | – | – | –
13 | Cc1cc(C)nc(Nc2ccccc2)n1 | – | inactive | – | inactive | 9.92 µM (active) | – | inactive | inactive | – | inactive | inactive | inactive | – | inactive | inactive | – | – | – | –
14 | OC(c1ccc(Cl)cc1)(c1ccc(Cl)cc1)C(Cl)(Cl)Cl | – | inactive | – | – | 81.9 µM (active) | 80.5 µM (active) | – | – | – | inactive | inactive | inactive | – | – | inactive | 71 µM (active) | – | 78.4 µM (active) | 93 µM (active)
15 | CNC(=O)N(C)c1nnc(C(C)(C)C)s1 | – | inactive | – | inactive | – | – | inactive | inactive | – | inactive | inactive | inactive | inactive | inactive | inactive | – | – | – | –
16 | N#Cc1c[nH]cc1-c1cccc2c1OC(F)(F)O2 | 74.2 µM (active) | inactive | – | inactive | 40.7 µM (active) | 83.9 µM (active) | inactive | – | – | inactive | – | inactive | – | – | inactive | 84.7 µM (active) | – | – | –
17 | CCOc1cc(C(C)(C)C)ccc1C1COC(c2c(F)cccc2F)=N1 (stereo not given) | – | inactive | – | inactive | – | – | inactive | inactive | – | inactive | inactive | inactive | inactive | inactive | inactive | – | – | – | –
